Some test systems named below: NCI-H23 lung; NCI-H226 lung; NCI-H322M lung; HOP-62 NSCLC; NCI-H460 lung; NCI-H522 lung; A549/ATCC NSCLC; 786-0 renal; COLO 205 colon; DU-145 prostate; K-562 leukemia; MALME-3M melanoma; MDA-MB-231 breast; SF-268 CNS; SF-295 CNS; SF-539 CNS; M14 melanoma; RXF 393 renal; UACC-257 melanoma; HOP-92 NSCLC.
What all share (test): NCI-60 one-dose screen, 48 h (100 = growth as untreated, 0 = no growth, -100 = all killed)
What all share (settings): 10 µM unless noted

Compounds without any hit were thinned out: in the full panel of roughly 83,000, 20% have a hit.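 Single-concentration screen, 48 h exposure, 96-well plates. Endpoint: percent growth. Below 10 = active.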 Unmarked numbers belong to inactive results. Active and inactive are the calls of the source.

In the case of `CC1(O)CCC2CC3OC3(C)CCC3OC3(C)C(O)CC1C2(C)C` (centres undefined), the growth was 96% in the assay with NCI-H23 lung; 115% in the assay on NCI-H226 lung; 115% in the assay on NCI-H322M lung; 116% in the assay with HOP-62 NSCLC; 120% in the assay on NCI-H460 lung; 97.6% with NCI-H522 lung. Further, the growth in the assay on A549/ATCC NSCLC was 92.8%; in the assay on 786-0 renal it was 104%; in the assay with COLO 205 colon, 109%; with DU-145 prostate, 105%; with K-562 leukemia it was 119%; in the assay with MALME-3M melanoma, 113%. In addition, the growth with MDA-MB-231 breast is 122%; in the assay with SF-268 CNS it was 113%; in the assay on SF-295 CNS, 52%; with SF-539 CNS, 116%; in the assay with M14 melanoma, 114%.
For the compound `COc1cnc2c(c1)C(=O)c1c-2n(CCCN2CCOCC2)c(=O)c2cc(Cl)ccc12`, the growth in the assay with NCI-H23 lung is 20.6%; in the assay with NCI-H226 lung, 20.6%; in the assay on NCI-H322M lung, 31.3%; in the assay with HOP-62 NSCLC it was 4.59% (active); in the assay with NCI-H460 lung it was 3.15% (active); with NCI-H522 lung it was 24.3%. For the same compound, the growth in the assay on A549/ATCC NSCLC is 34.9%; in the assay with 786-0 renal, -0.608% (active); in the assay with COLO 205 colon, 9.49% (active); with DU-145 prostate it was 17.8%; with K-562 leukemia it was 27.5%; in the assay on MDA-MB-231 breast it was 64.1%. Besides, the growth in the assay with RXF 393 renal was 1.67% (active); in the assay with SF-268 CNS it was 29.1%; in the assay on SF-295 CNS, 8.59% (active); in the assay on SF-539 CNS, 6.36% (active); in the assay on M14 melanoma, 11.9%.
On to `CC(C)(C)c1cnc(CSc2cnc(NC(=O)C3CCNCC3)s2)o1`, for which the growth in the assay with NCI-H23 lung was -22.2% (active); with NCI-H226 lung it was 3.09% (active); in the assay with NCI-H322M lung it was 5.62% (active); in the assay with HOP-62 NSCLC, -16.2% (active); with NCI-H460 lung, 2.67% (active); with NCI-H522 lung it was -24.8% (active). Besides, the growth in the assay on A549/ATCC NSCLC was 1.61% (active); with 786-0 renal it was 12%; with COLO 205 colon, -45.3% (active); in the assay with DU-145 prostate, 7.26% (active); in the assay on K-562 leukemia it was 4.07% (active); in the assay on MALME-3M melanoma, -41.1% (active). Besides, the growth is 6.82% (active) in the assay on MDA-MB-231 breast; -51.5% (active) in the assay with RXF 393 renal; 12% in the assay on SF-268 CNS; 11.6% with SF-295 CNS; -33.1% (active) in the assay with SF-539 CNS; -25.5% (active) in the assay with UACC-257 melanoma. Further, the growth in the assay with M14 melanoma is -58.6% (active).
`COc1cc(-c2cc(-c3ccc(Nc4ccnc5cc(Cl)ccc45)cc3)nc(N3CCOCC3)n2)cc(OC)c1OC`: the growth in the assay on NCI-H23 lung is 0.48% (active); with NCI-H226 lung, 92.3%; with NCI-H322M lung it was 28.9%; in the assay on HOP-62 NSCLC, -39.1% (active); in the assay with NCI-H460 lung, -43.9% (active); in the assay with NCI-H522 lung, -23.7% (active). The growth is -30.7% (active) with A549/ATCC NSCLC; -65.5% (active) with 786-0 renal; 32.4% in the assay with COLO 205 colon; 4.95% (active) in the assay with DU-145 prostate; 7.37% (active) in the assay with K-562 leukemia; -22.4% (active) with MALME-3M melanoma. Moreover, the growth with MDA-MB-231 breast is -15.4% (active); with RXF 393 renal, -8.41% (active); with SF-268 CNS, 11.2%; in the assay with SF-295 CNS it was 6.95% (active); with SF-539 CNS, 32.9%; in the assay on M14 melanoma it was -22.2% (active).
As to `Nc1c(C(=O)c2ccccc2)sc2nc(-c3cccs3)cc(-c3cccs3)c12`, the growth in the assay with NCI-H23 lung was 67%; with NCI-H226 lung, 80.6%; with NCI-H322M lung it was 80.8%; with HOP-62 NSCLC it was 59.6%; with NCI-H460 lung it was 14.2%; in the assay on HOP-92 NSCLC it was 69.2%. Besides, the growth with NCI-H522 lung was -20.7% (active); with 786-0 renal it was 47.6%; with COLO 205 colon it was 35.9%; with DU-145 prostate, 68.2%; with K-562 leukemia, 18.9%; with MALME-3M melanoma, 74.4%. The growth in the assay on MDA-MB-231 breast was 58.4%; in the assay on SF-268 CNS, 53.5%; in the assay with SF-295 CNS it was 35%; with SF-539 CNS, 39.4%; in the assay on M14 melanoma, 27%.
As to `CCS(=O)(=O)N1CCN(c2ccc(Nc3ncc(C(N)=O)c(NC4CC4)n3)cc2)CC1`, the growth with NCI-H23 lung is 75.9%; with NCI-H226 lung, 73.1%; in the assay with NCI-H322M lung, 79.4%; with HOP-62 NSCLC, 59.3%; in the assay with NCI-H460 lung it was 60.3%; in the assay with NCI-H522 lung it was 59.2%. Besides, the growth with A549/ATCC NSCLC is 62.2%; with 786-0 renal, 89%; in the assay on COLO 205 colon, 1.91% (active); with DU-145 prostate, 88.5%; in the assay on K-562 leukemia it was 56.4%; in the assay with MALME-3M melanoma, 76.7%. Moreover, the growth in the assay on MDA-MB-231 breast was 69.6%; with RXF 393 renal, 25.8%; in the assay on SF-268 CNS it was 75.5%; with SF-295 CNS it was 61.9%; in the assay on SF-539 CNS, 53.5%; in the assay with UACC-257 melanoma, 101%. In addition, the growth in the assay on M14 melanoma was 59.5%.
Consider `Nc1c2c(c(O)c3c1=C(CO)C=N3)=NCCS2=O` (centres undefined), for which the growth in the assay with NCI-H23 lung is -33.4% (active); in the assay with NCI-H226 lung, -52.2% (active); in the assay on NCI-H322M lung, -95.1% (active); in the assay with HOP-62 NSCLC, -52.7% (active); in the assay with NCI-H460 lung, -61.7% (active); in the assay with NCI-H522 lung it was -46.9% (active). Also, the growth in the assay with A549/ATCC NSCLC is -42.4% (active); in the assay on 786-0 renal, 36.1%; with COLO 205 colon it was -75.1% (active); with DU-145 prostate, -95.1% (active); with K-562 leukemia, -7.83% (active); in the assay on MALME-3M melanoma it was -97.8% (active). For the same compound, the growth in the assay with MDA-MB-231 breast is 1.89% (active); in the assay on SF-268 CNS it was -38.2% (active); in the assay on SF-295 CNS, -95.8% (active); in the assay with SF-539 CNS, -88.8% (active); with M14 melanoma, -85.2% (active).
Consider `CC(=Nc1ccccc1)C1=C(O)C(Cc2ccc(O)cc2)NC1=O` (centres undefined), for which the growth was 2.24% (active) with NCI-H23 lung; 15.5% in the assay with NCI-H226 lung; 39.6% with NCI-H322M lung; 19.8% with HOP-62 NSCLC; 4.41% (active) in the assay on NCI-H460 lung; -10.1% (active) in the assay on HOP-92 NSCLC. Further, the growth in the assay with NCI-H522 lung was -27.1% (active); in the assay on 786-0 renal, 9.29% (active); with COLO 205 colon, -71% (active); with DU-145 prostate it was -28.6% (active); with MALME-3M melanoma it was 58.6%; with MDA-MB-231 breast, 11.3%. Besides, the growth in the assay on SF-268 CNS is 11.5%; in the assay on SF-295 CNS, -41.1% (active); in the assay on SF-539 CNS, -33.7% (active); in the assay with M14 melanoma, 0.122% (active).
Take `CN1C/C=C\CCOc2cccc(c2)-c2ccnc(n2)Nc2cccc(c2)C1`: the growth was -56.6% (active) with NCI-H23 lung; -33.7% (active) in the assay on NCI-H226 lung; -17.7% (active) in the assay on NCI-H322M lung; -44.5% (active) in the assay with HOP-62 NSCLC; -73.6% (active) with NCI-H460 lung; -70.1% (active) in the assay on NCI-H522 lung. Further, the growth is -50.1% (active) with A549/ATCC NSCLC; -85.9% (active) in the assay with 786-0 renal; -81.6% (active) in the assay on COLO 205 colon; 5.04% (active) in the assay with DU-145 prostate; -18.5% (active) in the assay on K-562 leukemia; -79.4% (active) with MALME-3M melanoma. The growth in the assay with MDA-MB-231 breast is -38.6% (active); with RXF 393 renal, -86.1% (active); in the assay on SF-268 CNS it was -50.8% (active); in the assay with SF-295 CNS it was -86.3% (active); in the assay with SF-539 CNS, -91.8% (active); with UACC-257 melanoma it was -73.7% (active). The growth with M14 melanoma is -78.4% (active).

The values are drawn from PubChem BioAssay (NCI).
